Laboratory results published in PubChem BioAssay AID1159580 (chemical genetic matrix, 2015).
Several values for one entry are separate records, joined by “and”; a condition that tells them apart may be missing. Equal entries are not always repeated. Among all 5,500 compounds or so, about 2,000 (36%) were called active. Another 18% or so got no clear call; they are omitted. No stated cut-off is given here; in the data, active means normalized growth mostly below about 0.91 (no sharp cut-off); inconclusive means no clear call, values can overlap the other calls; inactive means mostly above about 0.92. This is one part of the list.

Experiment: chemical genetic growth profiling, strain panel (AID 1159580);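 further: tested at 20 µM; growth read once vehicle control cultures reached saturation at 30 °C; 1 = growth at the plate median or of vehicle wells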
Conditions: S. cerevisiae deletion strains, growth OD

Question: With `CCCc1nc(-c2ccccn2)[nH]c(=O)c1CC1CC1` as the compound, how does the normalized growth (locus YAL013W, strain DEP1, stronger effect = lower value) read?
Answer: The normalized growth was 0.861 (active).

Question: And the normalized growth (locus YAR019C, strain CDC15, stronger effect = lower value)?
Answer: Its normalized growth is 0.947 (inactive).

Question: And the normalized growth (locus YBL105C, strain PKC1, stronger effect = lower value)?
Answer: The normalized growth was 0.955 (inactive).

Question: What about the normalized growth (locus YBR135W, strain CKS1, stronger effect = lower value) of the same compound?
Answer: The normalized growth was 0.955 (inactive).

Question: And the normalized growth (locus YBR136W, strain MEC1, stronger effect = lower value)?
Answer: Its normalized growth is 0.952 (inactive).

Question: And the normalized growth (locus YBR160W, strain CDC28, stronger effect = lower value)?
Answer: The normalized growth was 0.96 (inactive).

Question: And the normalized growth (locus YBR229C, strain ROT2, stronger effect = lower value)?
Answer: The normalized growth was 0.727 (active).

Question: What about the normalized growth (locus YDL017W, strain CDC7, stronger effect = lower value) of the same compound?
Answer: The normalized growth was 0.956 (inactive).

Question: What about the normalized growth (locus YDL028C, strain MPS1, stronger effect = lower value) of the same compound?
Answer: Its normalized growth is 0.937 (inactive).

Question: And the normalized growth (locus YDL101C, strain DUN1, stronger effect = lower value)?
Answer: The normalized growth was 0.948 (inactive) and 0.899 (active).

Question: What about the normalized growth (locus YDL108W, strain KIN28, stronger effect = lower value) of the same compound?
Answer: The normalized growth was 0.956 (inactive).

Question: And the normalized growth (locus YDL132W, strain cdc53, stronger effect = lower value)?
Answer: The normalized growth was 0.948 (inactive).

Question: And the normalized growth (locus YDL134C, strain PPH21, stronger effect = lower value)?
Answer: Its normalized growth is 0.862 (active).

Question: What about the normalized growth (locus YDL214C, strain PRR2, stronger effect = lower value) of the same compound?
Answer: Its normalized growth is 0.944 (inactive).

Question: What about the normalized growth (locus YDR052C, strain DBF4, stronger effect = lower value) of the same compound?
Answer: The normalized growth was 0.962 (inactive).

Question: What about the normalized growth (locus YDR054C, strain cdc34, stronger effect = lower value) of the same compound?
Answer: The normalized growth was 0.93 (inactive).

Question: And the normalized growth (locus YDR226W, strain ADK1, stronger effect = lower value)?
Answer: The normalized growth was 0.954 (inactive).

Question: And the normalized growth (locus YDR477W, strain SNF1, stronger effect = lower value)?
Answer: The normalized growth was 0.945 (inactive).

Question: And the normalized growth (locus YEL061C, strain CIN8, stronger effect = lower value)?
Answer: Its normalized growth is 0.611 (active).

Question: And the normalized growth (locus YER123W, strain YCK3, stronger effect = lower value)?
Answer: Its normalized growth is 0.903 (inactive).

Question: What about the normalized growth (locus YER133W, strain GLC7, stronger effect = lower value) of the same compound?
Answer: The normalized growth was 0.952 (inactive).

Question: What about the normalized growth (locus YFL009W, strain cdc4, stronger effect = lower value) of the same compound?
Answer: Its normalized growth is 0.942 (inactive).

Question: What about the normalized growth (locus YFL029C, strain CAK1, stronger effect = lower value) of the same compound?
Answer: Its normalized growth is 0.935 (inactive).

Question: What about the normalized growth (locus YFR003C, strain YPI1, stronger effect = lower value) of the same compound?
Answer: Its normalized growth is 0.958 (inactive).

Question: What about the normalized growth (locus YFR019W, strain FAB1, stronger effect = lower value) of the same compound?
Answer: The normalized growth was 0.968 (inactive).

Question: And the normalized growth (locus YFR028C, strain CDC14, stronger effect = lower value)?
Answer: Its normalized growth is 0.96 (inactive).

Question: What about the normalized growth (locus YGR040W, strain KSS1, stronger effect = lower value) of the same compound?
Answer: Its normalized growth is 0.936 (inactive).

Question: And the normalized growth (locus YGR052W, strain FMP48, stronger effect = lower value)?
Answer: Its normalized growth is 1.01 (inactive).

Question: And the normalized growth (locus YGR078C, strain PAC10, stronger effect = lower value)?
Answer: Its normalized growth is 0.842 (active).

Question: And the normalized growth (locus YGR092W, strain DBF2, stronger effect = lower value)?
Answer: Its normalized growth is 0.865 (inactive).

Question: And the normalized growth (locus YGR229C, strain SMI1, stronger effect = lower value)?
Answer: Its normalized growth is 0.886 (active).

Question: What about the normalized growth (locus YHR030C, strain SLT2, stronger effect = lower value) of the same compound?
Answer: The normalized growth was 0.292 (active) and 0.919 (inactive).

Question: What about the normalized growth (locus YHR079C, strain IRE1, stronger effect = lower value) of the same compound?
Answer: The normalized growth was 0.853 (inactive).

Question: And the normalized growth (locus YHR082C, strain KSP1, stronger effect = lower value)?
Answer: Its normalized growth is 0.968 (inactive).

Question: And the normalized growth (locus YHR087W, strain rtc3, stronger effect = lower value)?
Answer: The normalized growth was 0.754 (active).

Question: And the normalized growth (locus YHR205W, strain SCH9, stronger effect = lower value)?
Answer: Its normalized growth is 0.98 (inactive).

Question: And the normalized growth (locus YIL147C, strain SLN1, stronger effect = lower value)?
Answer: Its normalized growth is 0.945 (inactive).

Question: What about the normalized growth (locus YJL095W, strain BCK1, stronger effect = lower value) of the same compound?
Answer: Its normalized growth is 0.915 (inactive).

Question: And the normalized growth (locus YJL128C, strain PBS2, stronger effect = lower value)?
Answer: The normalized growth was 0.96 (inactive).

Question: And the normalized growth (locus YJL157C, strain FAR1, stronger effect = lower value)?
Answer: The normalized growth was 0.928 (inactive).

Question: And the normalized growth (locus YJL187C, strain SWE1, stronger effect = lower value)?
Answer: Its normalized growth is 0.829 (active).

Question: And the normalized growth (locus YJR016C, strain ILV3, stronger effect = lower value)?
Answer: Its normalized growth is 0.953 (inactive).

Question: And the normalized growth (locus YJR043C, strain POL32, stronger effect = lower value)?
Answer: The normalized growth was 0.923 (inactive).

Question: What about the normalized growth (locus YJR066W, strain TOR1 (second series), stronger effect = lower value) of the same compound?
Answer: The normalized growth was 0.849 (inactive).

Question: What about the normalized growth (locus YJR066W, strain TOR1, stronger effect = lower value) of the same compound?
Answer: The normalized growth was 0.887 (inactive).

Question: What about the normalized growth (locus YJR075W, strain HOC1, stronger effect = lower value) of the same compound?
Answer: The normalized growth was 0.879 (active).

Question: And the normalized growth (locus YKL048C, strain ELM1, stronger effect = lower value)?
Answer: The normalized growth was 0.956 (inactive).

Question: What about the normalized growth (locus YKL067W, strain YNK1, stronger effect = lower value) of the same compound?
Answer: Its normalized growth is 0.954 (inactive).

Question: And the normalized growth (locus YKL101W, strain HSL1, stronger effect = lower value)?
Answer: The normalized growth was 0.933 (inactive).

Question: And the normalized growth (locus YKL190W, strain CNB1, stronger effect = lower value)?
Answer: The normalized growth was 0.698 (active).

Question: What about the normalized growth (locus YKL193C, strain SDS22, stronger effect = lower value) of the same compound?
Answer: The normalized growth was 0.952 (inactive).

Question: And the normalized growth (locus YKL203C, strain TOR2, stronger effect = lower value)?
Answer: Its normalized growth is 0.98 (inactive).

Question: What about the normalized growth (locus YLR039C, strain RIC1, stronger effect = lower value) of the same compound?
Answer: The normalized growth was 0.489 (active).

Question: What about the normalized growth (locus YLR058C, strain SHM2 (second series), stronger effect = lower value) of the same compound?
Answer: Its normalized growth is 0.938 (inactive).

Question: What about the normalized growth (locus YLR085C, strain ARP6, stronger effect = lower value) of the same compound?
Answer: The normalized growth was 0.218 (active).

Question: What about the normalized growth (locus YLR113W, strain HOG1, stronger effect = lower value) of the same compound?
Answer: Its normalized growth is 0.88 (inactive).

Question: And the normalized growth (locus YLR133W, strain CKI1, stronger effect = lower value)?
Answer: Its normalized growth is 0.938 (inactive).

Question: What about the normalized growth (locus YLR262C, strain YPT6, stronger effect = lower value) of the same compound?
Answer: The normalized growth was 0.757 (active).

Question: And the normalized growth (locus YLR403W, strain SFP1, stronger effect = lower value)?
Answer: Its normalized growth is 0.94 (inactive).

Question: What about the normalized growth (locus YML070W, strain DAK1, stronger effect = lower value) of the same compound?
Answer: The normalized growth was 0.959 (inactive).

Question: What about the normalized growth (locus YML094W, strain GIM5, stronger effect = lower value) of the same compound?
Answer: The normalized growth was 0.534 (active).

Question: What about the normalized growth (locus YMR001C, strain CDC5, stronger effect = lower value) of the same compound?
Answer: Its normalized growth is 0.949 (inactive).

Question: And the normalized growth (locus YMR205C, strain PFK2 (second series), stronger effect = lower value)?
Answer: Its normalized growth is 0.939 (inactive).

Question: What about the normalized growth (locus YMR219W, strain ESC1, stronger effect = lower value) of the same compound?
Answer: The normalized growth was 0.916 (active).

Question: What about the normalized growth (locus YMR263W, strain SAP30, stronger effect = lower value) of the same compound?
Answer: The normalized growth was 0.889 (active).

Question: And the normalized growth (locus YMR277W, strain FCP1, stronger effect = lower value)?
Answer: Its normalized growth is 0.953 (inactive).

Question: What about the normalized growth (locus YMR307W, strain GAS1, stronger effect = lower value) of the same compound?
Answer: The normalized growth was 0.386 (active).

Question: And the normalized growth (locus YNL006W, strain LST8, stronger effect = lower value)?
Answer: Its normalized growth is 0.966 (inactive).

Question: What about the normalized growth (locus YNL020C, strain ARK1, stronger effect = lower value) of the same compound?
Answer: The normalized growth was 0.937 (inactive).

Question: What about the normalized growth (locus YNL128W, strain TEP1, stronger effect = lower value) of the same compound?
Answer: Its normalized growth is 0.869 (active).

Question: And the normalized growth (locus YNL153C, strain GIM3, stronger effect = lower value)?
Answer: Its normalized growth is 0.84 (active).

Question: And the normalized growth (locus YNL161W, strain CBK1, stronger effect = lower value)?
Answer: Its normalized growth is 0.957 (inactive).

Question: What about the normalized growth (locus YNL183C, strain NPR1, stronger effect = lower value) of the same compound?
Answer: Its normalized growth is 0.93 (inactive).

Question: What about the normalized growth (locus YNL207W, strain RIO2, stronger effect = lower value) of the same compound?
Answer: Its normalized growth is 0.94 (inactive).

Question: And the normalized growth (locus YNL222W, strain SSU72, stronger effect = lower value)?
Answer: Its normalized growth is 0.959 (inactive).

Question: And the normalized growth (locus YNL298W, strain CLA4 (second series), stronger effect = lower value)?
Answer: Its normalized growth is 0.601 (active).

Question: And the normalized growth (locus YNL307C, strain MCK1 (second series), stronger effect = lower value)?
Answer: The normalized growth was 0.937 (inactive).

Question: What about the normalized growth (locus YNL322C, strain KRE1, stronger effect = lower value) of the same compound?
Answer: Its normalized growth is 0.975 (inactive).

Question: What about the normalized growth (locus YNR030W, strain Alg12, stronger effect = lower value) of the same compound?
Answer: The normalized growth was 0.498 (active).

Question: What about the normalized growth (locus YOL078W, strain AVO1, stronger effect = lower value) of the same compound?
Answer: Its normalized growth is 0.951 (inactive).

Question: And the normalized growth (locus YOL136C, strain PFK27, stronger effect = lower value)?
Answer: Its normalized growth is 0.959 (inactive).

Question: What about the normalized growth (locus YOR061W, strain CKA2, stronger effect = lower value) of the same compound?
Answer: The normalized growth was 0.925 (inactive).

Question: What about the normalized growth (locus YOR119C, strain RIO1, stronger effect = lower value) of the same compound?
Answer: The normalized growth was 0.937 (inactive).

Question: And the normalized growth (locus YOR231W, strain MKK1, stronger effect = lower value)?
Answer: The normalized growth was 0.881 (inactive).

Question: And the normalized growth (locus YOR329C, strain SCD5, stronger effect = lower value)?
Answer: The normalized growth was 0.952 (inactive).

Question: And the normalized growth (locus YPL031C, strain PHO85, stronger effect = lower value)?
Answer: The normalized growth was 0.941 (inactive).

Question: And the normalized growth (locus YPL055C, strain LGE1, stronger effect = lower value)?
Answer: Its normalized growth is 0.738 (active).

Question: What about the normalized growth (locus YPL153C, strain RAD53, stronger effect = lower value) of the same compound?
Answer: The normalized growth was 0.926 (inactive).

Question: And the normalized growth (locus YPL204W, strain HRR25, stronger effect = lower value)?
Answer: Its normalized growth is 0.927 (inactive).

Question: And the normalized growth (locus YPL209C, strain IPL1, stronger effect = lower value)?
Answer: The normalized growth was 0.958 (inactive).

Question: And the normalized growth (locus YPL241C, strain CIN2, stronger effect = lower value)?
Answer: The normalized growth was 0.648 (active).

Question: And the normalized growth (locus YPL256C, strain CLN2, stronger effect = lower value)?
Answer: The normalized growth was 0.9 (inactive).

Question: What about the normalized growth (locus YPR025C, strain CCL1, stronger effect = lower value) of the same compound?
Answer: Its normalized growth is 0.949 (inactive).

Question: And the normalized growth (locus YPR106W, strain ISR1, stronger effect = lower value)?
Answer: Its normalized growth is 0.979 (inactive).

Question: And the normalized growth (locus YPR111W, strain DBF20, stronger effect = lower value)?
Answer: Its normalized growth is 0.973 (inactive).

Question: And the normalized growth (locus YPR135W, strain CTF4, stronger effect = lower value)?
Answer: Its normalized growth is 0.413 (active).

Question: And the normalized growth (strain NNK1, stronger effect = lower value)?
Answer: The normalized growth was 0.962 (inactive).

Question: And the normalized growth (strain TSCII, stronger effect = lower value)?
Answer: The normalized growth was 0.949 (inactive).
